# Records with an inconclusive call do not appear. A number with no mark means an inactive call. The source made the active and inactive calls. Calls come from the whole dose curve; as a rule, active = well fitted inhibition curve with a large enough effect in the signal ratio in the repeat runs, with a control signal flat; inconclusive = weak or mixed curves, or effect the other way; inactive = flat fitted curve, though single readings scatter; the % refers to the signal ratio.
# Biological target: D(2) dopamine receptor (Homo sapiens) (UniProt P14416)
# Assay: Dopamine D2 receptor (DRD2) small molecule antagonists, cell-based qHTS assay (AID 1963595)
# Conditions: HEK293-DRD2 cAMP HTRF antagonist mode; series mostly up to 92.4 µM; activity change, negative = inhibition: at the top concentration
# Description: National Center for Advancing Translational Sciences [NCATS]
# Division of Preclinical Innovation [DPI]
# U.S. Environmental Protection Agency [EPA]
# National Institutes of Environmental Health Sciences [NIEHS]
# National Toxicology Program [NTP]
# U.S. Food and Drug Administration [FDA]
# DRD2 is the D2 subtype of the dopamine receptor, which is coupled to Gi subtype of G protein-coupled receptor. This G protein-coupled receptor inhibits adenylyl cyclase activity. The DRD2-HEK293 cell line stably expressing D2 dopamine receptor can be used for screening agonists and antagonists of interactions between D2 and its ligands. The Hek293-DRD2 cAMP assay is based on HTRF technology. It measures changes of cAMP accumulation in response to Gi coupled GPCR activation or inhibition.
# Tox21 Assay Protocol Summary:
# DRD2-Hek293 cells were dispensed at 600 cells/3uL/well in 1536-well white plates using a Multidrop Dispenser. After the assay plates were incubated at a 37 C/5% CO2 incubator for 24 h, 1 uL of Ro20-1724 at final concentration of 0.1 mM was transferred to the assay plate by a Flying Reagent Dispenser. Following Ro20-1724 addition, 23 nL of compound dissolved in DMSO, positive controls or DMSO only was added to the assay plates via Wako pintool station. The assay plates were incubated at room temperature for 10 min. Next, 1 uL of mixture of NKH477 (final concentration at 200 nM) and quinpirole (final concentration at 12 nM) was added into the plates. After the assay plates were incubated at room temperature for an additional 30 min, 2.5 ul/well of cAMP-d2 and 2.5 ul/well of anti-cAMP-cryptate were added respectively into the assay plates using a Flying Reagent Dispenser. The plates were incubated at room temperature for 1 h. The fluorescence intensity in the plates was measured at 340 nm excitation and 665 & 620 nm emission by an Envision plate reader.
# % is set by controls: 0 for no effect and ±100 for the full control effect; potency is the fitted concentration of half-maximal effect.
# D(2) dopamine receptor (Homo sapiens), sequence (P14416 whole entry, looked up): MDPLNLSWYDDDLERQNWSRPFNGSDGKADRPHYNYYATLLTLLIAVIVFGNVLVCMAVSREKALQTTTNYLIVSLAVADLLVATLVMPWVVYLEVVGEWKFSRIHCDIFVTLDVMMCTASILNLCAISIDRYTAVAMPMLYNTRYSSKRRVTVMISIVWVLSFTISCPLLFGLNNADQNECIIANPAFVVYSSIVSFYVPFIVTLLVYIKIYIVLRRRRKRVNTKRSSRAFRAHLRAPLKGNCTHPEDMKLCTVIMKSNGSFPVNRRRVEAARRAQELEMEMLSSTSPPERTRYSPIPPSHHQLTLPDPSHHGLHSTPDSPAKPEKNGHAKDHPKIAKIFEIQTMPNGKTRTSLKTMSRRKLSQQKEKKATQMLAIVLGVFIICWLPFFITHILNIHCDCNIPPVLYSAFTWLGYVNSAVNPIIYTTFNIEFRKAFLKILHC
SMILES,"activity change, negative = inhibition",Potency
Cc1cc(NC(=O)C(=O)O)cc(C)c1Oc1ccc(O)c2c1CCC2,3.99%,–
CC(S)C(C)S (stereo not given),11.6%,–
O=[N+]([O-])c1ccc(NCCO)c(OCCO)c1,4.31%,–
Nc1ccc2ccccc2c1S(=O)(=O)O,-1.84%,–
CCN(CC)CCNC(C(=O)OCCC(C)C)c1ccccc1 (stereo not given),-14.8% [at 42.5 µM],–
Cc1cc2nc(N)sc2cc1C,2.02%,–
CN(C)CCCCCCN(C)C,0.661%,–
O=C(O)C(=O)Cc1ccccc1,0.339%,–
O=Cc1ccc(Cl)c([N+](=O)[O-])c1,-1.7%,–
CCC(C)O (stereo not given),1.42%,–
CC(Cc1ccccc1)(NC(=O)CN)c1ccccc1 (stereo not given),3.36% [at 42.5 µM],–
CCCn1cc[n+](C)c1C,12.9%,–
O=C(CCCN1CC=C(n2c(=O)[nH]c3ccccc32)CC1)c1ccc(F)cc1,–,21.1 nM (active)
C[C@H](CCC(=O)O)[C@H]1CC[C@H]2[C@@H]3[C@H](O)C[C@@H]4C[C@H](O)CC[C@]4(C)[C@H]3CC[C@]12C,-5.11%,–
CN(C)CCCN1c2ccccc2Sc2ccc(C(F)(F)F)cc21,–,59.6 nM (active)
CC[C@H]1OC(=O)[C@H](C)[C@@H](O[C@H]2C[C@@](C)(OC)[C@@H](O)[C@H](C)O2)[C@H](C)[C@@H](O[C@@H]2O[C@H](C)C[C@H](N(C)C)[C@H]2O)[C@](C)(O)C[C@@H](C)/C(=N\OCOCCOC)[C@H](C)[C@@H](O)[C@]1(C)O,-4.67% [at 42.5 µM],–
O=c1[nH][nH]c2ccccc12,-1.07%,–
CC(C)(CO)[C@@H](O)C(=O)NCCCO,-7.72% [at 42.5 µM],–
CCCCCC[C@@H](O)C/C=C\CCCCCCCC(=O)O,7.06%,–
CCN(C)C(=O)Oc1cccc([C@H](C)N(C)C)c1,9.09% [at 42.5 µM],–

SMILES,"activity change, negative = inhibition",Potency
CCOc1ccc2[nH]cc(C(=O)NCc3ccccc3)c(=O)c2n1,9.35%,–
CC(=O)Oc1ccc2c(c1)CC[C@@H]1[C@@H]2CC[C@]2(C)[C@@H](O)CC[C@@H]12,-0.883% [at 42.5 µM],–
CN(C)c1ccc(O)c2c1C[C@H]1C[C@H]3[C@H](N(C)C)C(=O)C(C(N)=O)=C(O)[C@@]3(O)C(=O)C1=C2O,5.95% [at 42.5 µM],–
c1ccc(Sc2ccccc2)cc1,0.881%,–
CC(C)CCOC(=O)/C=C/c1ccccc1,-2.01%,–
OC(C#CCN1CCCC1)(c1ccccc1)c1ccccc1,0.641% [at 42.5 µM],–
CC1=NN(c2cccc(S(=O)(=O)O)c2)C(=O)C1,-4.26%,–
CCC(CC)Nc1ccc(C)c(C)c1,-4.35%,–
CCOc1ccc2nc(S(N)(=O)=O)sc2c1,2.35% [at 42.5 µM],–
CCC(C)c1cc(C(C)(C)C)c(O)c(C(C)(C)C)c1 (stereo not given),-1.82%,–
Cn1c(=O)c2c(ncn2CC2OCCO2)n(C)c1=O,2.37% [at 42.5 µM],–
CCCCCCCCCCC[C@@H](C[C@@H]1OC(=O)[C@H]1CCCCCC)OC(=O)[C@H](CC(C)C)NC=O,-1.46% [at 42.5 µM],–
CC1=C(C(=O)O)N2C(=O)[C@@H](NC(=O)[C@H](N)C3=CCC=CC3)[C@H]2SC1,12.8% [at 42.5 µM],–
O=C(Nc1cccc(C(F)(F)F)c1)c1cc(Br)cc(Br)c1O,3.59%,–
Nc1cccc([N+](=O)[O-])c1,4.32%,–
CCCCOCC(C)OCC(C)O (stereo not given),-1.74%,–
COCCOC,9.07%,–
CN(C)[C@@H]1C(=O)C(C(N)=O)=C(O)[C@@]2(O)C(=O)C3=C(O)c4c(O)cccc4C[C@H]3C[C@@H]12,8.83% [at 42.5 µM],–
Cc1ccc(C(C)C)cc2c(C)ccc1-2,-0.958% [at 42.5 µM],–
CCOC(=O)[C@@](C)(N)Cc1ccc(O)c(O)c1,0.63% [at 42.5 µM],–
